Screening results: PubChem, National Center for Advancing Translational Sciences (NCATS)
An excerpt weighted towards active compounds, which were near 12% of everything screened.
Pf growth 48h = Primary qHTS for delayed death inhibitors of the malarial parasite plastid, 48 hour incubation; P. falciparum luciferase growth in erythrocytes, 48 h; AID 504832, 2011; 310,000 tested, 5.9% active; Potency, µM (top dose mostly 28.7 µM), inactives show at the highest dose activity change, negative = inhibition, most hits filed as inhibitors; also: % is scaled to controls: 0 for no effect and ±100 for the full control effect
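Cell-based growth assay: transgenic P. falciparum expressing firefly luciferase, cultured in red cells within RPMI 1640 containing 0.5% w/v Albumax, 24 mM bicarbonate and gentamycin. A drop in luciferase activity indicates inhibition.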
Sm TGR inh = qHTS Assay for the Inhibitors of Schistosoma Mansoni Peroxiredoxins; Potency, µM (doses to about 114 µM), for inactives: at the highest dose activity change, negative = inhibition, most hits filed as inhibitors; AID 485364, 2010; 360,000 tested, 3% active; purified TGR, DTNB reduction, TNB absorbance 405 nm; also: % is scaled to controls: 0 for no effect and ±100 for the full control effect; nearly all actives have a fitted effect of over 60% in size
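First, TGR (20 nM dispensed) and NADPH were mixed with compound. Second, a 15 min room-temperature incubation followed. Third, further NADPH and then DTNB were added to start the reaction. Finally, TNB absorbance was monitored kinetically.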
Pf growth 96h = Primary qHTS for delayed death inhibitors of the malarial parasite plastid, 96 hour incubation | P. falciparum luciferase reporter growth, 96 h | Potency, µM (titrated, usually from 28.7 µM), for the others: top-dose activity change, negative = inhibition, actives largely listed as inhibitors | 320,000 tested, 6.9% active; also: % is scaled to controls: 0 for no effect and ±100 for the full control effect
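P. falciparum expressing integrated firefly luciferase grown in erythrocytes (2% hematocrit, 0.05% parasitemia final) with compounds for 96 hours at 37 C, 5% CO2. Growth inhibition read as loss of luminescence after adding luciferase detection reagent.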
SARS PLpro yeast = qHTS of Yeast-based Assay for SARS-CoV PLP; S. cerevisiae expressing SARS-CoV PLpro, growth rescue; Potency, µM (highest dose often 32.9 µM), for the others: at the top dose activity, positive = growth rescue, actives largely listed as activators; 330,000 tested, 0.19% active; calls by dose curve; also: 0% is about no effect; nearly all actives have a fitted effect of over 55% in size
Numbers without * were called inactive; u = inconclusive; x = no result shown; [ ] = dose if it differs, or a comment. Unless noted, calls follow the shape of the dose curve; as a rule, active = well fitted curve in the direction sought with a large enough effect; inconclusive = small, poorly fitted or top-dose-only effect, or another doubt; inactive = no such curve, though single readings can be large; an effect the other way counts as inactive or inconclusive. Potency is read from the fitted curve at half-maximal effect.

SMILES	Pf growth 48h	Sm TGR inh	Pf growth 96h	SARS PLpro yeast
CCS(=O)(=O)N1CCC(C(=O)NCc2cccs2)CC1	0%	-1%	7.4µM*	1%
CCN(CC)S(=O)(=O)c1ccc(N2CCN(c3ccccc3O)CC2)nc1	u	-7%	13µM*	-4%
Cc1oc(-c2ccccc2F)nc1CS(=O)CC(=O)NC1CCCCC1 (centres undefined)	0%	32µM*	18%	-2%
CCN(CC(=O)Nc1ccc2c(c1)OCCO2)C(=O)c1ccc(C(F)(F)F)cc1	86%	-9%	97%	0%
COc1cccc(NC(=O)CN(C)C(=O)COc2ccccc2Cc2ccccc2)c1	u	0%	5.2µM*	-8%
O=C(c1cnn(C(=O)c2ccco2)c1)c1cc(F)ccc1O	x	x	x	0%
CCOc1ccc(/C=N/n2cnnc2)cc1	0%	1%	x	2%
CN(C)c1ccc(C(CC(=O)c2ccccc2)C2CCCCC2=O)cc1 (centres undefined)	1%	-16%	10µM*	-9%
COCCNC(=O)CS(=O)Cc1nc(-c2ccc(Cl)cc2)oc1C (centres undefined)	x	u	3%	-5%
CSc1nc(N)nc2c1ncn2CC(=O)Nc1ccc(C)c(C)c1	x	x	x	3%
CC(=O)Oc1ccccc1C(=O)Oc1ccc(/C=N/n2cnnc2)cc1	12%	0%	8.3µM*	4%
Cc1ccc(C2(c3noc(CN4C[C@@H](C)O[C@@H](C)C4)n3)CCCC2)cc1	12µM*	2%	12µM*	-1%
CCOc1ccccc1NC(=O)COc1coc(CN2CCCc3ccccc32)cc1=O	13µM*	-20%	u	-2%
COc1ccc(OCC(=O)NNC(=O)C(=O)Nc2ccccc2)cc1	x	x	x	-1%
COc1ccccc1-c1cc(C(F)(F)F)nc(S(=O)(=O)CCCC(=O)N2CCOCC2)n1	u	32µM*	-2%[5.75 µM]	1%
CCOC(=O)c1c(C)oc2ncnc(NCCCN3CCN(c4cc(C)ccc4C)CC3)c12	x	3%	x	x
COc1cc(CN(C)CC2CCCN(CCc3ccc(F)cc3)C2)c(Cl)cc1O (centres undefined)	12µM*	-24%	u	0%
O=C1NC(c2ccc3c(c2)OCO3)Oc2ccccc21 (centres undefined)	52%	-4%	5.2µM*	-3%
CCOC(=O)C(=O)NCC(c1cccs1)S(=O)(=O)c1ccc(Cl)cc1 (centres undefined)	22%	-33%	-28%	4%
O=c1c2[nH]cnc2n(-c2cccc(Br)c2)c(=O)n1Cc1ccccc1	-7%	3%	-24%	0%
Cc1ccc(/C(O)=C2/C(=O)C(=O)N(CCCn3ccnc3)C2c2ccccn2)cc1 (centres undefined)	4%	3%	u	5%
Cc1ccc(C)c(N2N=C(C(=O)Nc3ccccc3N3CCCC3)CCC2=O)c1	u	-6%	u	-1%
COc1ccc(N(CC(=O)NCc2ccccc2C)S(=O)(=O)c2ccccc2[N+](=O)[O-])c(OC)c1	u	-6%	10µM*	-1%
COc1cccc(N2C(N)=NC(N)=NC2(C)C)c1	0.13µM*	-1%	-19%	1%
Cc1nc2ccccn2c1-c1ccnc(SCc2ccc(Cl)cc2)n1	5.9µM*	16%	1.9µM*	1%
SMILES	Pf growth 48h	Sm TGR inh	Pf growth 96h	SARS PLpro yeast
O=c1c(NCCc2ccc(Cl)cc2)c(-c2ccccc2)c1=O	u	30%	u	-1%
O=C(COc1ccc(S(=O)(=O)N2CCCCC2)cc1)NC1CCCCC1	8.3µM*	1%	u	0%
CN(C)c1nc(N/N=C/c2ccccc2O)nc(Nc2ccc(F)cc2)n1	3.7µM*	12%	2%	-22%
COc1ccc(CNC(=O)CCSCc2cccc(F)c2)cc1	-1%	-3%	u	0%
Cc1ccccc1C(=O)Nc1nc(-c2ccc(Br)cc2)ns1	x	8%	x	x
Cc1ccc(Cl)cc1NC(=S)N1CCC(c2ccccc2)C1 (centres undefined)	12µM*	9%	u	-2%
O=C(Nc1cc([N+](=O)[O-])ccc1N1CCCC1)c1cccs1	u	-30%	13µM*	-2%
Cc1sc2ncn(CC(=O)N3CCN(c4ccc(Cl)cc4)CC3)c(=O)c2c1S(=O)(=O)N1CCN(c2ncccn2)CC1	x	-1%	x	x
COc1cccc(CNC(=O)CCc2nnc3n(CC(C)C)c(=O)c4ccccc4n23)c1	x	3%	x	x
